According to PubChem BioAssay (NCATS):
Where “and” joins values, the source holds several entries; their conditions need not be identical. Identical values can stand only once. Inconclusive results are not listed. Entries that show only a call come without a potency. Calls of active or inactive are those of the source. Unless noted, the call rests on the fitted dose curve; in most records, active means well fitted curve in the direction sought with a large enough effect; inconclusive means small, poorly fitted or top-dose-only effect, or another doubt; inactive means no such curve, though single readings can be large; an effect the other way counts as inactive or inconclusive.

Legend:
[1] = target: Calcium and integrin-binding protein 1 (Homo sapiens) (UniProt Q99828); experiment: Primary qHTS for Identification of Calcium Integrin Binding Protein 1 (CIB1) Competitor (AID 1508620);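 further: GST tagged CIB1 binding a fluorescein labelled alphaIIb integrin peptide tracer; top concentration of the series differs between compounds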
How it was run: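 CIB1-GST (1 uM final) and compound incubated 15 min at room temperature before adding FITC-alphaIIb peptide tracer (100 nM final). Competition for binding read by fluorescence polarization (ex 480, em 540) after another 15 min at room temperature.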

[2] = Primary qHTS for small molecule stabilizers of the endoplasmic reticulum resident proteome: Secreted ER Calcium Modulated Protein (SERCaMP) assay (AID 1508630)
How it was run: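 GLuc-SERCaMP-expressing SH-SY5Y cells, pretreated 16 h with compound, are challenged with thapsigargin to empty ER calcium stores; after 4 h, coelenterazine is added directly to the medium and luminescence is imaged.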

[3] = target: Cytochrome P450 2D6 (Homo sapiens) (UniProt P10635); experiment: Cytochrome P450 family 2 subfamily D member 6 (CYP2D6) small molecule antagonists: luciferase biochemical (cell-free) qHTS assay (AID 1645840; active means well fitted curve in the direction sought with a large enough effect in the repeat runs; an effect the other way counts as inactive or inconclusive; further: nearly all actives have a fitted effect of over 55% in size; further: potency means the concentration at half of the fitted maximal effect)
How it was run: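 P450-Glo luminescent screen: recombinant CYP2D6 enzyme–proluciferin substrate mix preincubated with compound 10 min at room temperature, then NADPH regeneration added for 1 h at room temperature. Detection reagent added for 20 min; luciferin light read as relative luminescence units.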

[4] = Primary qHTS for inhibitors of nuclear receptor binding SET domain protein 2 (NSD2) in an isogenic RCH-ACV NSD2 p.E1099K mutant (9B) (AID 1645876); further: nearly all actives have a fitted effect of over 70% in size; further: potency means the concentration at half of the fitted maximal effect
[5] = target: Cytochrome P450 2C9 (Homo sapiens) (UniProt P11712); experiment: Cytochrome P450 family 2 subfamily C member 9 (CYP2C9) small molecule antagonists: luciferase biochemical (cell-free) qHTS assay (AID 1645842; active means well fitted curve in the direction sought with a large enough effect in the repeat runs; an effect the other way counts as inactive or inconclusive; further: nearly all actives have a fitted effect of over 55% in size; further: potency means the concentration at half of the fitted maximal effect)
How it was run: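 Luminescence, after 20 min with luciferin detection reagent, reflected CYP2C9 turnover during a 1 h NADPH-driven reaction at 37C. Enzyme-substrate mix contained 0.4% bovine serum albumin and was preincubated with compound 10 min at room temperature.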

[6] = target: N-terminal Xaa-Pro-Lys N-methyltransferase 1 (Homo sapiens) (UniProt Q9BV86); experiment: Confirmatory qHTS for Inhibitors of N-terminal methyltransferase 1 (NTMT1): MTaseGlo Assay (AID 1645874);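 further: luminescence from SAH made as NTMT1 methylates SPKRIA peptide using SAM; series mostly up to about 100 µM; nearly all actives have a fitted effect of over 65% in size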
How it was run: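 qHTS format: NTMT1 125 nM, SAM 100 uM, peptide SPKRIA 1 uM final; 15 min compound preincubation, 30 min reaction at room temperature. MTase-Glo luminescence.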

Cytochrome P450 2D6 (Homo sapiens), sequence (P10635 whole entry, looked up): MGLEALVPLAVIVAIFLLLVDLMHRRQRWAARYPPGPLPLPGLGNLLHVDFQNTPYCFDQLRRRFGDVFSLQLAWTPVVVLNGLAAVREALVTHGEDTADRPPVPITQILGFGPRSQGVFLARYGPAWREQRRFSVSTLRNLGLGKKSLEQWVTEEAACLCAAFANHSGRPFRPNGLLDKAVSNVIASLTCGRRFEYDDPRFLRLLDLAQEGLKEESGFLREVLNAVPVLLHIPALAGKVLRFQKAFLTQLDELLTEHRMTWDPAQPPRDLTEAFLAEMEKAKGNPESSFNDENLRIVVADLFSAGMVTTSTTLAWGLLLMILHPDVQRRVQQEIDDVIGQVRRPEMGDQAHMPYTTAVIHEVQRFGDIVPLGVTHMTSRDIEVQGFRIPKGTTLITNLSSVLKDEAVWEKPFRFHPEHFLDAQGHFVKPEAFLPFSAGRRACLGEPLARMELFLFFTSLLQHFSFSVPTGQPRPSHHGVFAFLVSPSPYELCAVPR
Cytochrome P450 2C9 (Homo sapiens), sequence (P11712 whole entry, looked up): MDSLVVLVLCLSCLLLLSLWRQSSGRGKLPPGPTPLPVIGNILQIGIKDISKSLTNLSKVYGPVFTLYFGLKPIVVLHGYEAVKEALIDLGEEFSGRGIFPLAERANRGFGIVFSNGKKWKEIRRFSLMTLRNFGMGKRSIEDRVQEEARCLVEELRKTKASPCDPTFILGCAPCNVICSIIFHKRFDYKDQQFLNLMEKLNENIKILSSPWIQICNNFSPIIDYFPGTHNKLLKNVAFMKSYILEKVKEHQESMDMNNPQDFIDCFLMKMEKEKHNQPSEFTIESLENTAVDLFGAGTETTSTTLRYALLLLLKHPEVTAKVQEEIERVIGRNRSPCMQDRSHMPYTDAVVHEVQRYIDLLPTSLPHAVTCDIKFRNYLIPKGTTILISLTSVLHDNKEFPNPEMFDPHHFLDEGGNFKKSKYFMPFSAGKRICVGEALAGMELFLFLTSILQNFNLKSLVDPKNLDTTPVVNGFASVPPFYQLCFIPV
Calcium and integrin-binding protein 1 (Homo sapiens), sequence (Q99828 whole entry, looked up): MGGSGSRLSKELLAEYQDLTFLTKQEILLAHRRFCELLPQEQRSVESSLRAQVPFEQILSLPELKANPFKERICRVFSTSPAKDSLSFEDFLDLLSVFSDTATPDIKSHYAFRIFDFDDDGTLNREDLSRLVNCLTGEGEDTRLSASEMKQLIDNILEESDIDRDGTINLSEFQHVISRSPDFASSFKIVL
N-terminal Xaa-Pro-Lys N-methyltransferase 1 (Homo sapiens), sequence (Q9BV86 whole entry, looked up): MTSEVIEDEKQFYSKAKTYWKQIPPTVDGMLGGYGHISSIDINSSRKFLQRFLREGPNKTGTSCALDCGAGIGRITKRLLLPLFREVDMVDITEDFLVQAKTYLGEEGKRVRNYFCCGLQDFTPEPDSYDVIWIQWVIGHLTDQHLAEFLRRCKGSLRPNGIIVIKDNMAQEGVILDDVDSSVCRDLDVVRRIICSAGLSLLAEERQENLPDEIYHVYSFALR

SMILES	outcome [1]	Potency [2]	Potency [3]	Potency [4]	Potency [5]	Potency [6]
O=C(Cc1ccc(-c2ccc(OCCN3CCOCC3)cc2)cn1)NCc1ccccc1	inactive	inactive	inactive	459 nM (active) and 105 nM (active)	–	–
C=C1C(=CC=C2CCC[C@]3(C)[C@@H]([C@H](C)C=C[C@H](C)C(C)C)CC[C@@H]23)C[C@@H](O)C[C@@H]1O	inactive	inactive	–	inactive	9.52 µM (active)	–
CN[C@H]1CCc2cc(OC)c(OC)c(OC)c2-c2ccc(OC)c(=O)cc21	inactive	inactive	–	105 nM (active)	–	–
CC(C)(O)c1cc2nc(-c3cnc(N)nc3)nc(N3CCOCC3)c2s1	inactive	inactive	inactive	372 nM (active)	–	–
COc1cc2c(cc1-c1c(C)noc1C)ncc1[nH]c(=O)n([C@H](C)c3ccccn3)c12	inactive	inactive	–	468 nM (active)	–	–
CCn1cc(-c2ccnc3[nH]c(-c4cccc(CN(C)C)c4)cc23)c(-c2ccc(NC(=O)N(C)C)cc2)n1	inactive	inactive	19 µM (active)	112 nM (active) and 1.86 µM (active)	21.3 µM (active)	–
COC(=O)Nc1nc2ccc(C(=O)c3ccc(F)cc3)cc2[nH]1	inactive	inactive	–	1.29 µM (active) and 468 nM (active)	–	–
O=C(O)c1ccc2cc(-c3ccc(O)c(C45CC6CC(CC(C6)C4)C5)c3)ccc2c1	inactive	inactive	–	934 nM (active)	–	–
CC(C)c1cc(C(=O)N2Cc3ccc(CN4CCN(C)CC4)cc3C2)c(O)cc1O	inactive	–	inactive	115 nM (active) and 148 nM (active)	12 µM (active)	–
COC(=O)Nc1ccc(-c2nc(N3CCOCC3)c3cnn(C4CCN(Cc5cccnc5)CC4)c3n2)cc1	inactive	inactive	–	833 nM (active)	–	–
COc1ccc(-c2cc3c(C)nc(N)nc3n(C3CCC(OCCO)CC3)c2=O)cn1 (stereo not given)	inactive	–	inactive	20.5 nM (active) and 41.7 nM (active)	5.35 µM (active) and 4.25 µM (active)	inactive
COc1cccc2c(NCc3ccccc3)nc(-n3c(N)nc4ccccc43)nc12	inactive	inactive	1.9 µM (active)	8330 nM (active)	6.74 µM (active)	–
Cc1cn2c(-c3cn[nH]c3)cnc2c(Nc2ccc(C(=O)N3CCNCC3)cc2F)n1	inactive	inactive	–	9160 nM (active)	–	–
CC(O)C1C(=O)N2C(C(=O)O)=C(SC3CNC(C(=O)N(C)C)C3)C(C)C12 (stereo not given)	inactive	inactive	–	inactive	–	–
Cn1c(=O)n(-c2ccc(C(C)(C)C#N)cc2)c2c3cc(-c4cnc5ccccc5c4)ccc3ncc21	inactive	inactive	–	103 nM (active) and 38.2 nM (active)	–	–
CCCCc1nc2cc(C=CC(=O)NO)ccc2n1CCN(CC)CC	inactive	–	12 µM (active)	–	–	–
CNC(=O)c1ccccc1Nc1nc(Nc2ccc(N3CCOCC3)cc2OC)ncc1Cl	inactive	inactive	–	2.05 µM (active) and 2.35 µM (active)	0.301 µM (active)	–
O=C(Nc1ncc(-c2cc(C(F)F)nn2-c2c(Cl)cccc2Cl)s1)C1CC1	inactive	inactive	10.7 µM (active)	934 nM (active)	6.74 µM (active)	–
Cc1cnc(-c2cnc(NCCNc3ccc(C#N)cn3)nc2-c2ccc(Cl)cc2Cl)[nH]1	inactive	inactive	1.51 µM (active)	4.59 µM (active) and 3.72 µM (active)	1.51 µM (active)	–
CC1(C)CC(=O)c2c(C(F)(F)F)nn(-c3ccc(C(N)=O)c(NC4CCC(OC(=O)CN)CC4)c3)c2C1 (stereo not given)	inactive	inactive	15.1 µM (active)	103 nM (active) and 74.2 nM (active)	2.68 µM (active)	–
NC1(Cc2ccc(Cl)cc2)CCN(c2ncnc3[nH]ccc23)CC1	inactive	inactive	–	9340 nM (active)	inactive	–
Nc1nccc(Oc2ccc(NC(=O)c3c[nH]cc(-c4ccc(F)cc4)c3=O)cc2F)c1Cl	inactive	inactive	3.38 µM (active)	11800 nM (active)	8.49 µM (active)	–
COc1cc(C)c(Sc2cnc(NC(=O)c3ccc(CNC(C)C(C)C)cc3)s2)cc1C(=O)N1CCN(C(C)=O)CC1 (stereo not given)	inactive	inactive	21.3 µM (active)	8.33 µM (active) and 7.28 µM (active)	0.536 µM (active)	–
